In publication PMC7862700, “An all-to-all approach to the identification of sequence-specific readers for epigenetic DNA modifications on cytosine”:

Key:
Assay in all cases: DAPPL (digital affinity profiling via proximity ligation, sequencing); 10 mM Tris-HCl pH 7.5, 50 mM NaCl, 1 mM DTT, 4% glycerol, room temperature, 30 min; GST-TFs on glutathione beads, 16-mer random dsDNA library, 0.1% formaldehyde crosslink after washing; high values mean tight binding
Conditions in all cases: protein: recombinant; tags: N-terminal GST; dsDNA, one strand shown
SPIC = biological target: T1, SPIC (Homo sapiens, UniProt Q8N5J4 1-248)
T1 sequence: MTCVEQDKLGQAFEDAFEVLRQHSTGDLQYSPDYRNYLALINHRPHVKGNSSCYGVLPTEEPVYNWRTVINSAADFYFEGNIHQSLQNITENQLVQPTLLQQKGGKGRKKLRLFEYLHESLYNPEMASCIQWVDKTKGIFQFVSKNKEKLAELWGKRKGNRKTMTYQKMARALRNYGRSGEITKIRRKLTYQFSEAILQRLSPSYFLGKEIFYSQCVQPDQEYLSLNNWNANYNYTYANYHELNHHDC
Summary of the method: (§1)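 Binding signal is each hexamer's read frequency for a factor divided by its frequency in the tag-only sample. The factors were GST-fused human transcription factors from yeast, captured on glutathione beads, DNA-barcoded and pooled with that sample. Pools were incubated with 200 nmole of a random double-stranded 16-mer DNA library in Tris/NaCl/DTT/glycerol buffer at room temperature for 30 min, then washed, crosslinked with 0.1% formaldehyde, proximity-ligated with BsaI/T4 ligase (1 h, 37 °C), PCR-amplified and sequenced on an Illumina NextSeq500.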

GABPA = biological target: T2, GABPA (Homo sapiens, UniProt Q06546 1-454)
T2 sequence: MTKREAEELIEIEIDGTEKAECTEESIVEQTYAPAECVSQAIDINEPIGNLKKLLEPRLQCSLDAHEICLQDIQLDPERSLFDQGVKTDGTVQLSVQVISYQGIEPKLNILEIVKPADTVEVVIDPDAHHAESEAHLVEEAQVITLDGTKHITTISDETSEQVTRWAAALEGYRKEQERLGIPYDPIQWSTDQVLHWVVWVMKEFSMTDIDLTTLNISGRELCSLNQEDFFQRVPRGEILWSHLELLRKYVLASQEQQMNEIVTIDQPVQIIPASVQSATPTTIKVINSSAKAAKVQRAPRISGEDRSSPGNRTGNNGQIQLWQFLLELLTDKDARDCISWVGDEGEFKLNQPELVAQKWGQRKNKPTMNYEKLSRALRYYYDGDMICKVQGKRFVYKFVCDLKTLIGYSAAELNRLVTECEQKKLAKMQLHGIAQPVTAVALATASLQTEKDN
Summary of the method: as §1

ERG = biological target: T3, ERG (Homo sapiens, UniProt P11308 1-479)
T3 sequence: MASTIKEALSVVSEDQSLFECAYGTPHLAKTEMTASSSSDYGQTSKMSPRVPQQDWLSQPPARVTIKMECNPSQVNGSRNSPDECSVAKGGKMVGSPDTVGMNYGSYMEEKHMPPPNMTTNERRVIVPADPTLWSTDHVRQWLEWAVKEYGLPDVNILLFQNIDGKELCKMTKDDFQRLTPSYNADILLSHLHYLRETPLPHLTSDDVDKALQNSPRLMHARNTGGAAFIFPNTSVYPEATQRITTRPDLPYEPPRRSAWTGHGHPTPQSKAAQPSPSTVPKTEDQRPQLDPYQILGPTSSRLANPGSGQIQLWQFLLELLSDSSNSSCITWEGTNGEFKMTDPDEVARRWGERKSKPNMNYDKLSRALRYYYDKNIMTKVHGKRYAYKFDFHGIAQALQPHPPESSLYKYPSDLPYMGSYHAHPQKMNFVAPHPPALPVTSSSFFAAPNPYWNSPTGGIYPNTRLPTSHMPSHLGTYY
Summary of the method: as §1

EHF = biological target: T4, EHF (Homo sapiens, UniProt Q9NZC4 1-300)
T4 sequence: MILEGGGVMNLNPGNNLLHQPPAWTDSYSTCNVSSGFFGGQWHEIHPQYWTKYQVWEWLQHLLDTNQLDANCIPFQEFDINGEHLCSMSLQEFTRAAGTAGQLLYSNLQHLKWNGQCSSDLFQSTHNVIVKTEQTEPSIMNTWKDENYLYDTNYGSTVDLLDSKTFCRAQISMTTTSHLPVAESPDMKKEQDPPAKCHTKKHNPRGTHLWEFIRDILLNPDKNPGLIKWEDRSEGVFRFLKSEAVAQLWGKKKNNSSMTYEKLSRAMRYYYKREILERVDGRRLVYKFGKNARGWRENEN
Summary of the method: as §1

SPIB = SPIB (Homo sapiens, UniProt Q01892 1-262)
Summary of the method: as §1

ELK3 = biological target: T5, ELK3 (Homo sapiens, UniProt P41970 1-407)
T5 sequence: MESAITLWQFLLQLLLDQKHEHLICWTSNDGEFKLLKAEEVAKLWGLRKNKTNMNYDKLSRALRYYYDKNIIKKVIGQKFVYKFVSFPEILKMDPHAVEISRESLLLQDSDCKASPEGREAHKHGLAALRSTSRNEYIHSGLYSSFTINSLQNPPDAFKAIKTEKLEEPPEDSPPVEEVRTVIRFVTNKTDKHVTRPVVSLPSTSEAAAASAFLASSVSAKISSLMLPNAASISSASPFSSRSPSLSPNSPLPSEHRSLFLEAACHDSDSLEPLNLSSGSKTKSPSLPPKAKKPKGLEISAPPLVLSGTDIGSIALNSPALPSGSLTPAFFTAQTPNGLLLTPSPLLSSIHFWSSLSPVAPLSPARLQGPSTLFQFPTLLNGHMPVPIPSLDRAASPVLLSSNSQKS
Summary of the method: as §1

ELF4 = ELF4 (Homo sapiens, UniProt Q99607 1-663)
Summary of the method: as §1

ELK4 = biological target: T6, ELK4 (Homo sapiens, UniProt P28324-2 1-405)
T6 sequence: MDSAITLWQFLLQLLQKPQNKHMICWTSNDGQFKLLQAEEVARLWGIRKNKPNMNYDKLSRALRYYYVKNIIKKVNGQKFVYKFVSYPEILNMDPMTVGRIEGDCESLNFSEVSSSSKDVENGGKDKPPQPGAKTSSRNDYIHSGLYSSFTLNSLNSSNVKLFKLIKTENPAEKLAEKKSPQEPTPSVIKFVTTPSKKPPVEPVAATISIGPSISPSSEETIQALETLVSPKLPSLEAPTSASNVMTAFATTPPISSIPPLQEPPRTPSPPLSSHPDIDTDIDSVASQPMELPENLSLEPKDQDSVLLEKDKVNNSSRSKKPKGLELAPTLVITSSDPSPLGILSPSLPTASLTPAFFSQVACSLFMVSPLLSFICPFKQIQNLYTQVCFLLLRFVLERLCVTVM
Summary of the method: as §1

ERF = biological target: T7, ERF (Homo sapiens, UniProt P50548 1-548)
T7 sequence: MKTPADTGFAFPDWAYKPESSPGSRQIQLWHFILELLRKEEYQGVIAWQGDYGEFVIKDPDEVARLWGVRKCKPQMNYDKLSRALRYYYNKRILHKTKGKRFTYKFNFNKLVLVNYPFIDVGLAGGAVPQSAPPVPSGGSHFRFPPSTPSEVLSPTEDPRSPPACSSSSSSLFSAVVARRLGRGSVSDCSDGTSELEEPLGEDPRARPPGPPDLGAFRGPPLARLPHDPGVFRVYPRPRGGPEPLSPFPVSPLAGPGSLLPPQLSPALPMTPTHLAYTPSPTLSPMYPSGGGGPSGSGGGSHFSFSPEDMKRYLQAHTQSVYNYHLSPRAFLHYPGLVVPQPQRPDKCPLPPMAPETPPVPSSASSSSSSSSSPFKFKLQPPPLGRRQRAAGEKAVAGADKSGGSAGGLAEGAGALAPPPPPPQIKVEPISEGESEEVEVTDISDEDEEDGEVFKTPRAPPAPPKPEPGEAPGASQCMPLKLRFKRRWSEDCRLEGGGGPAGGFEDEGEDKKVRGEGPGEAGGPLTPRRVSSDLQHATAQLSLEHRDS
Summary of the method: as §1

ETV3L = biological target: T8, ETV3L (Homo sapiens, UniProt Q6ZN32 1-361)
T8 sequence: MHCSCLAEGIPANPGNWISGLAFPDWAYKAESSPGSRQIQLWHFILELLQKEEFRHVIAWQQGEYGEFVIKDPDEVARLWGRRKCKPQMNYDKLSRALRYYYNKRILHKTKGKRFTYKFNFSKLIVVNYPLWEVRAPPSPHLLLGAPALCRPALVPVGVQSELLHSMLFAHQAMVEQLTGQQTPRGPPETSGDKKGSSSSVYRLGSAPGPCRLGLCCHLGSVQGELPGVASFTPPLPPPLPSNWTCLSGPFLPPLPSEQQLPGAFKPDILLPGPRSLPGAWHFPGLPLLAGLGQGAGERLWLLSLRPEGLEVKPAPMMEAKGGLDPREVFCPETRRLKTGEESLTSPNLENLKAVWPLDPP
Summary of the method: as §1

ETS2 = biological target: T9, ETS2 (Homo sapiens, UniProt P15036 1-469)
T9 sequence: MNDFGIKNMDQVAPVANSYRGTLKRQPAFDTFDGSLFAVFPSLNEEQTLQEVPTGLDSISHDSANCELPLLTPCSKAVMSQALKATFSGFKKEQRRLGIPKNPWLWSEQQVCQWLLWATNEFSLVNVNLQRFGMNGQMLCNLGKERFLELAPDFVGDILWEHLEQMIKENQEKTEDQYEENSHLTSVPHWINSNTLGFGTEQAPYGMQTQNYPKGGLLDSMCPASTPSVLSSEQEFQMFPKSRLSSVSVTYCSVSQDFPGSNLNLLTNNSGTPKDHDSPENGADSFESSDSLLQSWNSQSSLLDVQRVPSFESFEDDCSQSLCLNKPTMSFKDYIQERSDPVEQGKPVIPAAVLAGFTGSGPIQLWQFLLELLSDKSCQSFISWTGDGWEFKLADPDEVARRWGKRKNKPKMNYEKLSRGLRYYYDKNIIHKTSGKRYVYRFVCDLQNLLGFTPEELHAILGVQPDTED
Summary of the method: as §1

ETV7 = biological target: T10, ETV7 (Homo sapiens, UniProt Q9Y603 1-341)
T10 sequence: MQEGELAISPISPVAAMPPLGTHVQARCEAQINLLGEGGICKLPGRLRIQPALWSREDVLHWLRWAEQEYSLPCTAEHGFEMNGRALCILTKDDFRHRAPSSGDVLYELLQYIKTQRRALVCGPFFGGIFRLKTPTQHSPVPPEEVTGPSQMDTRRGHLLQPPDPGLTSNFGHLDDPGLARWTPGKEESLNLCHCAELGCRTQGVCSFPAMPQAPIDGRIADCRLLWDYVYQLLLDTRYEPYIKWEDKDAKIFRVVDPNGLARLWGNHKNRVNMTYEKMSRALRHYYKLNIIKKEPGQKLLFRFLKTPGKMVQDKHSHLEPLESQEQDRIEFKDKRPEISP
Summary of the method: as §1

ETV3 = biological target: T11, ETV3 (Homo sapiens, UniProt P41162-2 1-143)
T11 sequence: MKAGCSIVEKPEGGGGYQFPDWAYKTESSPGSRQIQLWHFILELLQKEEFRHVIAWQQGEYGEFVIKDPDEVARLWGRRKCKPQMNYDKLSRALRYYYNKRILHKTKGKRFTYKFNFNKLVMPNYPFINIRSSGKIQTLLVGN
Summary of the method: as §1

ETV6 = ETV6 (Homo sapiens, UniProt P41212 1-452)
Summary of the method: as §1

Sequence of ELF4 (Q99607 whole entry): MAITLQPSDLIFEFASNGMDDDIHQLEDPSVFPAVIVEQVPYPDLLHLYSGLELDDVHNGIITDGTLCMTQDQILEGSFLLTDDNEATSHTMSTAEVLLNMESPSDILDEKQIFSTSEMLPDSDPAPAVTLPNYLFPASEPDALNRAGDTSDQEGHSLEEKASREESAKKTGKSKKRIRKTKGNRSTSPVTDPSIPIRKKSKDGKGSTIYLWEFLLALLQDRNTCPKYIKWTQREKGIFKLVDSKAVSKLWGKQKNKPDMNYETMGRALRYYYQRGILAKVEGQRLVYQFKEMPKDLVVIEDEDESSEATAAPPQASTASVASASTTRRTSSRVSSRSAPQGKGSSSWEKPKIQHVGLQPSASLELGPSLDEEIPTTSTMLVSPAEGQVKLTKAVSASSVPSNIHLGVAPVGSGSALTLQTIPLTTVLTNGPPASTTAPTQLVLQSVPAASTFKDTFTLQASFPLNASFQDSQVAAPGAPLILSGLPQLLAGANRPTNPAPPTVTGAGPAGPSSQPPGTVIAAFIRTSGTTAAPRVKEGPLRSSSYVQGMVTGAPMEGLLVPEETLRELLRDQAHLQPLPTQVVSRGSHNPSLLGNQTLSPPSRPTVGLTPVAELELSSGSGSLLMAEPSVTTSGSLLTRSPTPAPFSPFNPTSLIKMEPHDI
Sequence of ETV6 (P41212 whole entry): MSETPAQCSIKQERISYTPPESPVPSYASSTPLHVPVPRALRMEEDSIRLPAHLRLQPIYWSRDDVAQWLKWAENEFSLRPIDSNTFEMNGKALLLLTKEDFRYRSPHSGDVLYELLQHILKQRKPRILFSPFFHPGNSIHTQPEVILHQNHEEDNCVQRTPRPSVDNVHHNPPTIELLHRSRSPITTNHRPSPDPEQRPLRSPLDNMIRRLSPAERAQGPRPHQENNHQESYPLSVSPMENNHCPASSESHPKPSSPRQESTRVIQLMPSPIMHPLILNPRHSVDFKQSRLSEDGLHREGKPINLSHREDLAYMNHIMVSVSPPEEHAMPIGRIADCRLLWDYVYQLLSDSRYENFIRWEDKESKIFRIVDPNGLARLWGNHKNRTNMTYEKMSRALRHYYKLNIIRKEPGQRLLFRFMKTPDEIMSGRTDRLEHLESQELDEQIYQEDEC
Sequence of SPIB (Q01892 whole entry): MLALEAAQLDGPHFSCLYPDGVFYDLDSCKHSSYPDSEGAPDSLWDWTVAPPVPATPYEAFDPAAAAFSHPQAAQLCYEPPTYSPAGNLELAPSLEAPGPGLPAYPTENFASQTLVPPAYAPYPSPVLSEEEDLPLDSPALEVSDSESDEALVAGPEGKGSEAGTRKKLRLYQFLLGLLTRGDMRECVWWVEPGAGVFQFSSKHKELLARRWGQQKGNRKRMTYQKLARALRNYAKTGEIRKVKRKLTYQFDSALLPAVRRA

Sequence: GGTCCA
- binding signal (SPIC): 1.02 fold enrichment (6-mer frequency, TF over GST control)

Sequence: CATATG
- binding signal (GABPA): 1.09 fold enrichment (6-mer frequency, TF over GST control)
- binding signal (ERG): 1.07 fold enrichment (6-mer frequency, TF over GST control)
- binding signal (EHF): 1.01 fold enrichment (6-mer frequency, TF over GST control)
- binding signal (SPIB): 1.04 fold enrichment (6-mer frequency, TF over GST control)
- binding signal (ELK3): 1.04 fold enrichment (6-mer frequency, TF over GST control)
- binding signal (SPIC): 1.01 fold enrichment (6-mer frequency, TF over GST control)
- binding signal (ELF4): 1.04 fold enrichment (6-mer frequency, TF over GST control)
- binding signal (ELK4): 1.11 fold enrichment (6-mer frequency, TF over GST control)
- binding signal (ERF): 1.06 fold enrichment (6-mer frequency, TF over GST control)
- binding signal (ETV3L): 1.06 fold enrichment (6-mer frequency, TF over GST control)
- binding signal (ETS2): 1.04 fold enrichment (6-mer frequency, TF over GST control)
- binding signal (ETV7): 1.14 fold enrichment (6-mer frequency, TF over GST control)
- binding signal (ETV3): 1.02 fold enrichment (6-mer frequency, TF over GST control)
- binding signal (ETV6): 1.03 fold enrichment (6-mer frequency, TF over GST control)
